Results published in ChEMBL document CHEMBL3988442, “University of Dundee, Small-Polar-MMV Screening Library” (2021).

Species on record: Homo sapiens
Experiment: To identify inhibition of the IFN signalling (Jak-Stat) pathway via expression of an eGFP reporter gene under the control of an IFN-stimulated response element (ISRE) containing MxA promoter.
Assay type: functional
Design: scale not given: direction of the effect not stated beside the values
Details: 30 µM

Row | Compound | Percent Effect [%]
1 | COc1c(CNC2CCc3cc(F)ccc32)c(C)nn1C (stereo not given) | -9.97
2 | Cc1ccc(NC2CCN(C(=O)c3cc(C(N)=O)cs3)CC2)nn1 | 21.6
3 | COC[C@@H]1CC[C@H]2[C@H](CCN2S(=O)(=O)c2ccc(OC)cc2)O1 | -19.4
4 | NC(=O)CN1CCC(C(=O)N2CCCC(OCc3cccnc3)C2)CC1 (stereo not given) | 9.22
5 | Cc1ccc(F)cc1C(=O)N1C[C@@H](CN2CCOCC2)[C@@H](CO)C1 | 2.21
6 | CC(C)N1CCO[C@H]2CN(C(=O)c3ccc(N(C)C)cc3)C[C@H]21 | 4.68
7 | O=C(c1cc(C2CC2)on1)N1CCCC(n2cncn2)C1 (stereo not given) | 15.6
8 | CC(Cn1cccn1)NC(=O)N1CCN(Cc2cccs2)CC1 (stereo not given) | 12.5
9 | Cc1nc(-c2ccc(C(=O)O)cc2)cc(C2CCN(C(C)C)C2)n1 (stereo not given) | 8.94
10 | O=C(Nc1nnc(C2CC2)s1)NC1CCN(Cc2ccccc2)C1 (stereo not given) | 43.6
11 | Cc1cc(C(=O)NCc2ccnc(N3CCN(C)CC3)c2)c(C)s1 | -0.506
12 | CC(Cn1cccn1)NC(=O)NCc1cccnc1OC1CCCC1 (stereo not given) | -10.3
13 | Cn1ccc(CN2CCC(NC(=O)Cc3ccccc3)CC2)cc1=O | -7.1
14 | CN(C)CC(=O)N1CCC2(CCN(Cc3ccccn3)C2=O)C1 (stereo not given) | -1.64
15 | CC(C)n1ccnc1C1CCN(C(=O)c2ccccc2)CC1 | 14.4
16 | Cc1nccn1-c1cccc(C2CCCN2S(=O)(=O)N(C)C)n1 (stereo not given) | 21
17 | O=C(c1ccccn1)N1CCN(c2ccc(-c3cccnc3)nn2)CC1 | 1.87
18 | Cc1ccccc1-c1cc(C(=O)NCCN2CCCS2(=O)=O)[nH]n1 | 4.69
19 | Cc1cc2cc(C(=O)N3CC[C@H](O)[C@]4(CCCO4)C3)ccc2o1 | -3.08
20 | CC(C)n1[nH]c(=O)c2c1NC(=O)CC2c1ccc2ncccc2c1 (stereo not given) | 17.7
21 | O=C(C1CCC1)N1CCn2c(COc3ncccn3)nnc2C1 | 6.38

The compounds below were run against T1, Tyrosyl-tRNA synthetase, putative (Trypanosoma cruzi (strain CL Brener)) (UniProt Q4DSP6) (assay: Trypanosoma cruzi tyrosyl tRNA synthetase (TcYRS) _High Tyrosine SOP). Details: 30 µM.
T1 sequence (whole entry): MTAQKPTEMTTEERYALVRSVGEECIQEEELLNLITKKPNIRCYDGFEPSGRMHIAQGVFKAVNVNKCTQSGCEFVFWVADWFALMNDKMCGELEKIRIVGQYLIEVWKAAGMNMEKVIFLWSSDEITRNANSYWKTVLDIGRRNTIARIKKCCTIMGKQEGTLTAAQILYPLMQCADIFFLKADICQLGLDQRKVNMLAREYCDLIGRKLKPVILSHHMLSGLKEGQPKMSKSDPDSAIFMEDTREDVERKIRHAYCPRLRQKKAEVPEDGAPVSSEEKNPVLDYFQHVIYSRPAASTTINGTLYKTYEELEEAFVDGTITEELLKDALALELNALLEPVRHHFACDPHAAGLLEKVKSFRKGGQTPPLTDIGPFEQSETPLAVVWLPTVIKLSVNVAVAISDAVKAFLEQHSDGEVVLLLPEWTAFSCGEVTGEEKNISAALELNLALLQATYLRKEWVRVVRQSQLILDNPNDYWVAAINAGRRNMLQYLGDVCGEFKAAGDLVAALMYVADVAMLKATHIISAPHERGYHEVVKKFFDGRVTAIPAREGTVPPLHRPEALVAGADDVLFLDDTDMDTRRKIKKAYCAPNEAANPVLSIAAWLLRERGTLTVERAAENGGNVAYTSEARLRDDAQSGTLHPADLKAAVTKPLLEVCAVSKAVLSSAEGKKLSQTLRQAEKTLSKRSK
Assay type: functional
Design: scale not given: direction of the effect not stated beside the values

Row | Compound | Percent Effect [%]
22 | Cc1nc[nH]c1CN1CCN(C(=O)c2cccs2)[C@H]2CS(=O)(=O)C[C@H]21 | 4.79
23 | Cc1ccc(CCC(=O)N2CCCC(n3cncn3)C2)c(C)c1 (stereo not given) | 5.79
24 | Cc1cc(-c2nn(C)c(Cl)c2CN2CCOCC2CC(=O)O)no1 (stereo not given) | 7.98
25 | CCc1nc(CN2CCCN(C(=O)c3cn[nH]c3CC)CC2)cs1 | 6.22
26 | CCC(=O)N1CCC(Cc2nccnc2Nc2ccccn2)CC1 | -4.23
27 | Cn1cc(NC(=O)N2CCC(NS(C)(=O)=O)CC2)ccc1=O | -9.09
28 | CC(C)CC(=O)N1C[C@@H]2CCN(c3ncccn3)C[C@@H]2C1 | 0
29 | CN(Cc1ccc2c(c1)OCCO2)C(=O)Cn1ccccc1=O | 2.63
30 | Cc1ccc(N2CCC3(CCCN(C(=O)c4cccnc4)C3)C2)nn1 (stereo not given) | 0.526
31 | O=C(c1cc[nH]n1)N1CCCC(c2cccc(-n3ccnc3)n2)C1 (stereo not given) | 5.29
32 | COC(=O)C1CCN(C(=O)c2ccc(N(C)S(C)(=O)=O)c(C)c2)CC1 | 2.66
33 | CC(=O)N(Cc1ncc(C)o1)C1CCN(CCCc2cnn(C)c2)C1 (stereo not given) | 4.74
34 | O=C(c1ccc(F)cc1Cl)N1CCC(Nc2cccnn2)CC1 | 5.88
35 | Cc1cc(CNc2cc(Cl)ccc2OCCS(C)(=O)=O)no1 | 2.39
36 | CN1[C@H](Cn2cccn2)C[C@@H]2CN(C(=O)Cc3cccs3)CC[C@@H]21 | 6.76
37 | Cc1cccc(CN2C[C@@H]3COC[C@]3(CNC(=O)c3ccsc3)C2)n1 | 7.89
38 | COc1ccc(C2CC(=O)Nc3c2nc2n3CCCC2)cc1OC (stereo not given) | 1.6
39 | CN(C)CCN1CCC2(CCN(C(=O)c3ccc(F)cc3)CC2)C1=O | 10.6
40 | COc1c(CNC2CCc3cc(F)ccc32)c(C)nn1C (stereo not given) | 3.92
41 | Cc1ccc(NC2CCN(C(=O)c3cc(C(N)=O)cs3)CC2)nn1 | 1.58

Row | Compound | Percent Effect [%]
42 | COC[C@@H]1CC[C@H]2[C@H](CCN2S(=O)(=O)c2ccc(OC)cc2)O1 | -1.58
43 | NC(=O)CN1CCC(C(=O)N2CCCC(OCc3cccnc3)C2)CC1 (stereo not given) | 4.79
44 | Cc1ccc(F)cc1C(=O)N1C[C@@H](CN2CCOCC2)[C@@H](CO)C1 | 5.85
45 | CC(C)N1CCO[C@H]2CN(C(=O)c3ccc(N(C)C)cc3)C[C@H]21 | 8.95
46 | O=C(c1cc(C2CC2)on1)N1CCCC(n2cncn2)C1 (stereo not given) | 4.31
47 | CC(Cn1cccn1)NC(=O)N1CCN(Cc2cccs2)CC1 (stereo not given) | 2.63
48 | Cc1nc(-c2ccc(C(=O)O)cc2)cc(C2CCN(C(C)C)C2)n1 (stereo not given) | 5.29
49 | O=C(Nc1nnc(C2CC2)s1)NC1CCN(Cc2ccccc2)C1 (stereo not given) | 0.478
50 | Cc1cc(C(=O)NCc2ccnc(N3CCN(C)CC3)c2)c(C)s1 | 8.13
51 | CC(Cn1cccn1)NC(=O)NCc1cccnc1OC1CCCC1 (stereo not given) | 0.526
52 | Cn1ccc(CN2CCC(NC(=O)Cc3ccccc3)CC2)cc1=O | 7.18
53 | CN(C)CC(=O)N1CCC2(CCN(Cc3ccccn3)C2=O)C1 (stereo not given) | 1.58
54 | CC(C)n1ccnc1C1CCN(C(=O)c2ccccc2)CC1 | 10.1
55 | Cc1nccn1-c1cccc(C2CCCN2S(=O)(=O)N(C)C)n1 (stereo not given) | 5.29
56 | O=C(c1ccccn1)N1CCN(c2ccc(-c3cccnc3)nn2)CC1 | 0.966
57 | Cc1ccccc1-c1cc(C(=O)NCCN2CCCS2(=O)=O)[nH]n1 | 5.26
58 | Cc1cc2cc(C(=O)N3CC[C@H](O)[C@]4(CCCO4)C3)ccc2o1 | 6.35
59 | CC(C)n1[nH]c(=O)c2c1NC(=O)CC2c1ccc2ncccc2c1 (stereo not given) | 4.79
60 | O=C(C1CCC1)N1CCn2c(COc3ncccn3)nnc2C1 | 0.526
